# Screening data deposited in PubChem BioAssay by several laboratories.
# The entries come from a sample that favours hits as a whole.
# ARNT-TACC3 inh = disruptors of ARNT/TACC3 protein interaction, primary screen, biochemical, AlphaScreen, single concentration | inhibition, % at 9.99 µM | Transforming acidic coiled-coil-containing protein 3 (Homo sapiens), Q9Y6A5 | hit rate 0.66% among 390,000 | AID 623870, 2012 | AlphaScreen His-ARNT PAS-B/GST-TACC3 binding, luminescence; TACC3 fragment carries E629A point mutation;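 active = mean inhibition of replicates at least 50% and at least half of replicates each reaching 50%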;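 also: 0% = complete ARNT plus TACC3 wells and 100% = ARNT alone without TACC3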
# NRP1-CendR mod = modulators of CendR peptide binding to NRP-1, primary screen, biochemical, fluorescence polarization, uHTS. FAM-RPARPAR peptide binding to NRP-1. hit rate 0.85% among 360,000. inhibition, % at 25 µM. AID 602438, 2012;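 active = inhibition or corrected inhibition above about 18%, plus a signal ratio from 0.5 to 1.5, limit read from the data, passing the limit was not always enough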
# ERp5 block = inhibitors of ERp5-driven insulin aggregation, primary screen, biochemical, turbidity, absorbance 650 nm, single point; hit rate 0.05% among 350,000; inhibition, % at 9.99 µM; 90 min; Protein disulfide-isomerase A6 (Homo sapiens), Q15084;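 active = mean replicate inhibition above about 25%, with every replicate also reaching it, limit read from the data, passing the limit was not always enough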
# ALR inh = inhibitors of human ALR sulfhydryl oxidase, primary screen, biochemical, H2O2 detection, HRP-luminol luminescence, single point; FAD-linked sulfhydryl oxidase ALR (Homo sapiens), P55789; purified ALR, DTT oxidation; inhibition, % (concentration not given with the values); hit rate 3.8% among 290,000;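 active = mean replicate inhibition above about 79%, with every replicate also reaching it, limit read from the data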
# Target sequence (P55789 whole entry, looked up): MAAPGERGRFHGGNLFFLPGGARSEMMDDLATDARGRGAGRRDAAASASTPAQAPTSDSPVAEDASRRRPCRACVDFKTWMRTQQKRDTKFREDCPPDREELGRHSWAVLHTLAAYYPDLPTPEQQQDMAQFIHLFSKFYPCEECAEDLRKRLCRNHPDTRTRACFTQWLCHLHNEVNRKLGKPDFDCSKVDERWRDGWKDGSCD
# PglD DTNB = C. jejuni PglD acetyltransferase inhibitors, primary screen, biochemical, DTNB colorimetric, single point | purified PglD enzyme, DTNB colorimetric CoA detection | UDP-N-acetylbacillosamine N-acetyltransferase PglD (Campylobacter jejuni) | inhibition, % at 12.5 µM | hit rate 0.098% among 360,000; in the data active = inhibition above about 16%, passing the limit was not always enough
# PDI turbidity = inhibitors of human PDI, primary screen, biochemical, turbidity, single point, plate reader; Protein disulfide-isomerase (Homo sapiens), P07237; PDI insulin aggregation turbidity, A650, 90 min; inhibition, % at 10 µM; hit rate 0.052% among 350,000;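 active = mean inhibition across replicates of 30% or more, whatever share of single replicates reach that level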
# An asterisk follows results filed as active; · = not tested or not shown.
SMILES,ARNT-TACC3 inh,NRP1-CendR mod,ERp5 block,ALR inh,PglD DTNB,PDI turbidity
O=C(Cc1ccccn1)NCC[C@@H]1CC[C@H](NC(=O)c2ccccc2F)[C@@H](CO)O1,19,·,4,·,-3,·
Cc1cc(C(=O)Nc2ccccc2C(=O)O)oc1C,-3,-4,-1,98*,1,-4
COc1ccc(CN(C)C[C@H]2Oc3ccc(NC(=O)C4CC4)cc3CC(=O)N([C@H](C)CO)C[C@@H]2C)cc1,·,·,5,·,·,·
C[C@H](CO)N1C[C@H](C)[C@H](CN(C)C(=O)Nc2cccc3ccccc23)Oc2ccc(NC(=O)Nc3cccc4ccccc34)cc2CC1=O,-1,·,·,·,5,·
Cc1ccccc1CN(C)C(=O)COC(=O)CSc1ccc([N+](=O)[O-])cc1,-3,18,0,99*,-3,2
Oc1cccc(Nc2nc(NCC3CCCO3)c3ccccc3n2)c1 (centres undefined),44,-12,·,100*,2,4
CCCn1c(=O)c(Cc2ccccc2)c(O)c2ccccc21,-1,-16,·,2,-3,9
O=C(C[C@H]1C=C[C@H](NS(=O)(=O)c2ccc(F)cc2)[C@@H](CO)O1)NC1CCCCC1,2,·,-1,·,2,·
CC(NC(=O)c1ccc(N2CCCC2)c([N+](=O)[O-])c1)c1ccc(S(N)(=O)=O)cc1 (centres undefined),0,11,7,98*,3,-10
O=C(NCCCn1ccnc1)/C(=C/c1ccc(Cl)cc1)NC(=O)c1ccccc1,39,11,0,-4,·,-2
CCn1ncc(/C=N\NC(=O)COc2ccccc2)c1C,-3,14,·,96*,·,-5
O=C(NNC(=S)NC(=O)c1ccccc1)c1ccc(O)cc1,11,-4,2,99*,3,1
N#CCCN1CCNCC1,-3,34*,·,-3,-4,21
COC(=O)c1ccc(Cn2nnc3c(=O)[nH]c(C4CCCN(S(=O)(=O)c5ccc(C)cc5)C4)nc32)cc1 (centres undefined),-1,6,·,-7,-2,0
CSc1ccc(/C=C2\C(=N)N3N=C(CC(=O)N4CCCCC4)SC3=NC2=O)cc1,-7,-125,1,96*,0,6
COC(=O)c1sc(-c2cccs2)cc1NC(=O)/C=C/C(=O)O,3,-27,-12,98*,1,-3
Cc1cc2[nH]c(=S)[nH]c2cc1C,34,1,3,99*,·,5
CCCCOc1ncnc2c1[nH]c1ccc(OC)cc12,·,·,·,-16,·,·
CSc1ccc(/C=C2\C(=N)N3N=C(CC(=O)N4CCOCC4)SC3=NC2=O)cc1,24,-32,-3,6,6,1
Cc1c(C(=O)OCC(=O)Nc2c(C)n(C)n(-c3ccccc3)c2=O)oc2ccccc12,-3,-6,-1,99*,·,2
Cc1ccc(Cl)cc1N1CCN(C(=O)C2(S(=O)(=O)c3ccc(Cl)cc3)CC2)CC1,-7,-10,·,·,-1,6
Cc1noc(C)c1S(=O)(=O)N(C)C[C@@H]1Oc2ccc(NC(=O)CCN3CCOCC3)cc2CC(=O)N([C@@H](C)CO)C[C@@H]1C,·,·,10,·,·,·
NC1=NC[C@H](Cc2ccc(O)cc2)N1CCC12CC3CC(CC(C3)C1)C2,11,6,2,93*,-4,20
CCOc1ccccc1NC(=O)CSc1nc(=O)n(Cc2ccncc2)c2c1CCC2,2,18,1,·,2,-5
Cc1cccc(Cn2c(=O)n(Cc3ccco3)c(=O)c3ccccc32)c1,-8,6,·,2,3,-7
SMILES,ARNT-TACC3 inh,NRP1-CendR mod,ERp5 block,ALR inh,PglD DTNB,PDI turbidity
O=C(O)c1cc2nc(-c3cccs3)cc(C(F)(F)F)n2n1,·,29*,15,7,-8,5
CC1=CC2(C#N)C3(N=C(N)C2(C#N)C(c2ccccc2)N1)OCCO3 (centres undefined),-4,5,·,·,2,8
CCC(=O)Nc1ccc2c(c1)C(=O)N(C)C[C@H](OC)[C@H](C)CN(CC1CC1)[C@H](C)CO2,-9,·,1,·,2,·
O=C(C[C@H]1CC[C@H](NC(=O)c2ccccc2)[C@@H](CO)O1)Nc1ccc(-c2ccccc2)cc1,-12,·,-3,·,-1,·
Cc1ccc(-n2[nH]c(C)c(/C=N/n3c(C)nc4ccccc4c3=O)c2=O)cc1,24,-13,3,9,3,3
Cc1cccc(-c2ccc([C@@H]3[C@@H](CO)N4C(=O)CN(C(=O)NC5CCCCC5)C[C@H]34)cc2)c1,·,·,9,·,·,·
CCOc1cnc(-c2c(-c3c(Cl)cccc3Cl)noc2C)o1,·,27*,2,6,-4,-1
COc1cccc2cc(C(C)N(CCCN3CCOCC3)C(=S)Nc3cccc(C)c3)oc12 (centres undefined),2,39*,0,4,5,0
O=C(NC1CC1)c1ccc2c(c1)N(Cc1ccccc1)CCS2,18,0,1,71,4,1
Cc1ccc(NC(=O)NC(=O)CN2CCN(c3ccc(O)cc3)CC2)c(C)c1,0,7,6,99*,-3,-6
COc1cccc(NC(=O)N2CC(=O)N3[C@@H](CO)[C@@H](c4ccc(C#CC5CCCC5)cc4)[C@@H]3C2)c1,·,·,-3,·,·,·
CCCNC(=O)C[C@@H]1C[C@@H]2c3cc(NS(C)(=O)=O)ccc3O[C@@H]2[C@H](CO)O1,-11,·,32*,·,-3,·
O=C(Nc1ccc(N2CCCCC2)cc1)C1CCCN1S(=O)(=O)c1ccc(F)cc1 (centres undefined),-26,6,2,80*,0,12
C[C@@H]1CN([C@@H](C)CO)C(=O)c2cc(-c3ccccc3F)cnc2O[C@H]1CN(C)C(=O)CN(C)C,-6,·,2,·,1,·
CCOc1ccc(NC(=O)CSc2ccc3nnc(-c4ccccn4)n3n2)cc1,11,11,3,-6,4,-1
C[C@@H]1CN([C@@H](C)CO)C(=O)c2cccc(NC(=O)c3ccc(-c4nccs4)cc3)c2O[C@@H]1CN(C)C(=O)Nc1ccc2c(c1)OCO2,9,·,7,·,4,·
Cc1ccc(-c2nc(CSCC(=O)N3CCN(C(=O)c4ccco4)CC3)c(C)o2)cc1,·,-2,1,99*,-1,·
C[C@H](CO)N1C[C@H](C)[C@@H](CN(C)Cc2cncnc2)Oc2ncc(C#Cc3ccccn3)cc2C1=O,15,·,-1,·,2,·
COC(=O)c1ccc(COC(=O)C2CCN(S(=O)(=O)c3ccccc3C(=O)OC)CC2)cc1,-4,10,-2,·,-4,13
C=CCn1c(C)cc(C2=NNC(=Nc3ccc(C)cc3)SC2)c1C,-7,8,-6,9,·,-3
CC(=O)c1cccc(S(=O)(=O)N2CCC(C(=O)O)(c3ccccc3)CC2)c1,-6,24*,9,·,-2,-1
Cc1cc(C)cc(NC(=O)CSc2ccc(-c3ccccn3)nn2)c1,11,-6,5,-1,-1,-25
Cc1ccc(NC(=O)Nc2cccs2)nc1,-5,25*,·,98*,-1,-1
C/C(=N\Nc1cccc(Cl)c1)c1ccncc1,0,1,0,99*,·,3
Cc1ccc(C(=O)NNC(=O)C2CC2)cc1Br,2,2,24,88*,-1,-4
COc1cc(OC)cc(C(=O)NC(=S)NNC(=O)c2cnccn2)c1,66*,2,-1,17,0,-2
